Experimental data: the supplement of paper PMC12669032

Tests used:
Assay in all cases: growth AUC relative to DMSO control (median of replicates) (fraction); higher = more growth (less inhibition), active = hit call of the paper
Settings in all cases: 20 µM; 24 h;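 active = AUC reduced over 20% with Padj below 0.05 in at least 2 of 3 replicates; inactive = otherwise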
Akkermansia muciniphila = system: Akkermansia muciniphila
Method in brief: (§1)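 Gut bacterial monocultures were grown anaerobically at 37 °C in mGAM, starting at OD600 0.05, with 20 µM compound (1% DMSO) in round-bottom 96-well plates under pierced gas-permeable seals. OD600 was read hourly for 24 h. Area under the growth curve (minimum OD set to 0) was normalised to the plate median of DMSO controls, or to row and column medians on the industrial chemical plate. The value is the median of three biological replicates grown on separate days.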

Bacteroides caccae = system: Bacteroides caccae
Method in brief: as §1

Bacteroides clarus = system: Bacteroides clarus
Method in brief: as §1

Bacteroides dorei = system: Bacteroides dorei
Method in brief: as §1

Bacteroides stercoris = system: Bacteroides stercoris
Method in brief: as §1

[1] = system: Bacteroides thetaiotaomicron
Method in brief: as §1

Bacteroides uniformis = system: Bacteroides uniformis
Method in brief: as §1

[2] = system: Bifidobacterium longum subsp. longum
Method in brief: as §1

Clostridium difficile = system: Clostridium difficile
Method in brief: as §1

Collinsella aerofaciens = system: Collinsella aerofaciens
Method in brief: as §1

Measured: growth AUC

Cc1ccc2nc3sc(=O)sc3nc2c1
inactive: Akkermansia muciniphila 1.04 | Bacteroides caccae 0.982 | Bacteroides clarus 1.01 | Bacteroides dorei 0.985 | Bacteroides stercoris 0.879 | [1] 1 | Bacteroides uniformis 1.04 | [2] 1.07 | Clostridium difficile 1.02 | Collinsella aerofaciens 0.982

COP(=O)(OC)OC1=C(Cl)C2C=CCC12 (stereo not given)
inactive: Akkermansia muciniphila 1.03 | Bacteroides caccae 0.928 | Bacteroides clarus 0.995 | Bacteroides dorei 1 | Bacteroides stercoris 1.42 | [1] 1.02 | Bacteroides uniformis 1.02 | [2] 1.01 | Clostridium difficile 1 | Collinsella aerofaciens 0.964

COCC(=O)N(c1c(C)cccc1C)[C@H](C)C(=O)OC
inactive: Akkermansia muciniphila 0.94 | Bacteroides caccae 1 | Bacteroides clarus 1.04 | Bacteroides dorei 1.04 | Bacteroides stercoris 1.06 | [1] 1 | Bacteroides uniformis 1.02 | [2] 1.1 | Clostridium difficile 1.02 | Collinsella aerofaciens 1.04

Cc1nc(N(C)C)nc(OC(=O)N(C)C)c1C
inactive: Akkermansia muciniphila 1.02 | Bacteroides caccae 0.997 | Bacteroides clarus 0.989 | Bacteroides dorei 1.05 | Bacteroides stercoris 1.05 | [1] 1.02 | Bacteroides uniformis 0.977 | [2] 0.826 | Clostridium difficile 1.05 | Collinsella aerofaciens 1.04

Cc1cnc(C2=NC(C)(C(C)C)C(=O)N2)c(C(=O)O)c1 (stereo not given)
inactive: Akkermansia muciniphila 1.05 | Bacteroides caccae 0.987 | Bacteroides clarus 0.993 | Bacteroides dorei 1.02 | Bacteroides stercoris 0.976 | [1] 1.01 | Bacteroides uniformis 1.01 | [2] 1.03 | Clostridium difficile 1.01 | Collinsella aerofaciens 1.02

O=C(OC1CCCCC1)c1ccccc1C(=O)OC1CCCCC1
inactive: Akkermansia muciniphila 1 | Bacteroides caccae 0.967 | Bacteroides clarus 0.997 | Bacteroides dorei 0.985 | Bacteroides stercoris 1.09 | [1] 0.951 | Bacteroides uniformis 0.985 | [2] 1 | Clostridium difficile 0.995 | Collinsella aerofaciens 0.943

CCS(=O)Cc1ccccc1OC(=O)NC (stereo not given)
inactive: Akkermansia muciniphila 1.22 | Bacteroides caccae 0.98 | Bacteroides clarus 0.986 | Bacteroides dorei 0.943 | Bacteroides stercoris 0.992 | [1] 1 | Bacteroides uniformis 0.945 | [2] 0.966 | Clostridium difficile 0.979 | Collinsella aerofaciens 0.977

N#Cc1nn(-c2c(Cl)cc(C(F)(F)F)cc2Cl)c(N)c1SC(F)(F)F
inactive: Akkermansia muciniphila 1.01 | Bacteroides caccae 0.941 | Bacteroides clarus 0.858 | Bacteroides dorei 0.899 | Bacteroides stercoris 1.14 | [1] 0.953 | Bacteroides uniformis 0.928 | [2] 1.09 | Clostridium difficile 0.909 | Collinsella aerofaciens 0.942

O=[N+]([O-])c1c(Cl)c(Cl)c(Cl)c(Cl)c1Cl
inactive: Akkermansia muciniphila 0.814 | Bacteroides caccae 0.777 | Bacteroides clarus 0.816 | Bacteroides dorei 0.972 | Bacteroides stercoris 0.986 | [1] 0.915 | Bacteroides uniformis 0.917 | [2] 0.808 | Clostridium difficile 1.01 | Collinsella aerofaciens 1.04

O.[Br-].[Br-].c1cc[n+]2c(c1)-c1cccc[n+]1CC2
inactive: Akkermansia muciniphila 0.784 | Bacteroides clarus 0.992 | Bacteroides dorei 0.996 | Bacteroides stercoris 1.01 | [1] 1.01 | Bacteroides uniformis 0.984 | [2] 1.02 | Clostridium difficile 0.912 | Collinsella aerofaciens 0.995
active: Bacteroides caccae 0.612

O=C(NC(=O)c1c(F)cccc1F)Nc1cc(Cl)c(OC(F)(F)C(F)C(F)(F)F)cc1Cl (stereo not given)
inactive: Akkermansia muciniphila 0.997 | Bacteroides caccae 0.981 | Bacteroides clarus 0.982 | Bacteroides dorei 1.02 | Bacteroides stercoris 1.01 | [1] 0.99 | Bacteroides uniformis 0.962 | [2] 0.981 | Clostridium difficile 1.04 | Collinsella aerofaciens 0.94

O=S(=O)(c1ccc(O)cc1)c1ccc(O)cc1
inactive: Akkermansia muciniphila 0.921 | Bacteroides caccae 0.97 | Bacteroides clarus 1 | Bacteroides dorei 1.01 | Bacteroides stercoris 0.977 | [1] 0.996 | Bacteroides uniformis 0.987 | [2] 0.949 | Clostridium difficile 0.997 | Collinsella aerofaciens 0.976

CCOP(=O)(OCC)O/C(=C\Cl)c1ccc(Cl)cc1Cl
inactive: Akkermansia muciniphila 0.854 | Bacteroides caccae 0.982 | Bacteroides clarus 0.952 | Bacteroides dorei 0.983 | Bacteroides stercoris 0.956 | [1] 0.962 | Bacteroides uniformis 0.942 | [2] 0.873 | Clostridium difficile 1 | Collinsella aerofaciens 1

O=C(O)C(F)(F)C(F)(F)C(F)(F)C(F)(F)C(F)(F)C(F)(F)F
inactive: Akkermansia muciniphila 0.965 | Bacteroides caccae 1.03 | Bacteroides clarus 1 | Bacteroides dorei 1.01 | Bacteroides stercoris 1 | [1] 1 | Bacteroides uniformis 1.02 | [2] 1.04 | Clostridium difficile 1 | Collinsella aerofaciens 1.02

COP(=S)(OC)Oc1cc(Cl)c(Cl)cc1Cl
inactive: Akkermansia muciniphila 1.09 | Bacteroides caccae 0.936 | Bacteroides clarus 1.02 | Bacteroides dorei 0.947 | Bacteroides stercoris 1.17 | [1] 1.03 | Bacteroides uniformis 0.939 | [2] 0.947 | Clostridium difficile 1.02 | Collinsella aerofaciens 1.04

COCC(C)N(C(=O)CCl)c1c(C)csc1C (stereo not given)
inactive: Akkermansia muciniphila 1.35 | Bacteroides caccae 1.03 | Bacteroides clarus 1.01 | Bacteroides dorei 0.929 | Bacteroides stercoris 1.04 | [1] 0.973 | Bacteroides uniformis 0.93 | [2] 0.841 | Clostridium difficile 0.847 | Collinsella aerofaciens 0.922

COP(=O)(OC)Oc1ccc([N+](=O)[O-])cc1
inactive: Akkermansia muciniphila 1.17 | Bacteroides caccae 0.989 | Bacteroides clarus 1.03 | Bacteroides dorei 1.02 | Bacteroides stercoris 1.01 | [1] 0.991 | Bacteroides uniformis 1 | [2] 1.07 | Clostridium difficile 1.04 | Collinsella aerofaciens 0.948

CC(C)=CC1C(C(=O)OCc2cccc(Oc3ccccc3)c2)C1(C)C (mixture of isomers)
inactive: Akkermansia muciniphila 1.21 | Bacteroides caccae 0.961 | Bacteroides clarus 0.994 | Bacteroides dorei 0.917 | Bacteroides stercoris 1.01 | [1] 1 | Bacteroides uniformis 0.991 | [2] 0.864 | Clostridium difficile 1.02 | Collinsella aerofaciens 0.914

CNC1=C(c2cccc(C(F)(F)F)c2)C(=O)C(c2ccccc2)O1 (stereo not given)
inactive: Akkermansia muciniphila 0.993 | Bacteroides caccae 1.02 | Bacteroides clarus 0.953 | Bacteroides dorei 1.01 | Bacteroides stercoris 1.01 | [1] 0.986 | Bacteroides uniformis 0.972 | [2] 0.888 | Clostridium difficile 1.08 | Collinsella aerofaciens 1.02

CNC(=O)O/N=C(\C)C(C)S(C)(=O)=O (stereo not given)
inactive: Akkermansia muciniphila 1.15 | Bacteroides caccae 0.99 | Bacteroides clarus 1.01 | Bacteroides dorei 0.969 | Bacteroides stercoris 0.931 | [1] 1.03 | Bacteroides uniformis 1.01 | [2] 1.27 | Clostridium difficile 0.98 | Collinsella aerofaciens 0.953

CC1(C)C(C=C(Cl)Cl)C1C(=O)OCc1cccc(Oc2ccccc2)c1 (mixture of isomers)
inactive: Akkermansia muciniphila 1.02 | Bacteroides caccae 0.991 | Bacteroides clarus 0.98 | Bacteroides dorei 1.01 | Bacteroides stercoris 1.07 | [1] 1.02 | Bacteroides uniformis 1.03 | [2] 0.957 | Clostridium difficile 1.01 | Collinsella aerofaciens 0.942

CNC(=O)O/N=C/C(C)(C)S(C)(=O)=O
inactive: Akkermansia muciniphila 0.927 | Bacteroides caccae 0.994 | Bacteroides clarus 0.962 | Bacteroides dorei 1.02 | Bacteroides stercoris 0.973 | [1] 1 | Bacteroides uniformis 1.01 | [2] 1.05 | Clostridium difficile 0.966 | Collinsella aerofaciens 1.01

COCc1cnc(C2=NC(C)(C(C)C)C(=O)N2)c(C(=O)O)c1 (stereo not given)
inactive: Akkermansia muciniphila 1.12 | Bacteroides caccae 0.971 | Bacteroides clarus 1.03 | Bacteroides dorei 0.918 | Bacteroides stercoris 1 | [1] 0.999 | Bacteroides uniformis 1.01 | [2] 1.22 | Clostridium difficile 0.973 | Collinsella aerofaciens 0.998

CCCSP(=O)(OCC)Oc1ccc(Br)cc1Cl (stereo not given)
inactive: Akkermansia muciniphila 0.944 | Bacteroides caccae 0.864 | Bacteroides clarus 0.95 | Bacteroides dorei 0.985 | Bacteroides stercoris 1.17 | [1] 0.901 | Bacteroides uniformis 0.881 | [2] 1.06 | Clostridium difficile 1.03 | Collinsella aerofaciens 0.972

CCc1cc(C)cc(CC)c1-c1c(OC(=O)C(C)(C)C)n2n(c1=O)CCOCC2
inactive: Akkermansia muciniphila 1.01 | Bacteroides caccae 0.906 | Bacteroides clarus 1 | Bacteroides dorei 0.992 | Bacteroides stercoris 1.22 | [1] 1.01 | Bacteroides uniformis 1 | [2] 0.952 | Clostridium difficile 0.944 | Collinsella aerofaciens 1

O=C(O)CCl
inactive: Akkermansia muciniphila 0.94 | Bacteroides caccae 0.966 | Bacteroides clarus 0.991 | Bacteroides dorei 0.982 | Bacteroides stercoris 1.07 | [1] 1 | Bacteroides uniformis 0.947 | [2] 0.938 | Clostridium difficile 0.995 | Collinsella aerofaciens 0.976
